Our source for the fluorescence intensity values is PubChem BioAssay AID624483 (NMMLSC, 2012).

In all, about 360,000 compounds went through this assay and about 11,000 (3.1%) were called active. Another 2% or so got no clear call; they are omitted. This is one part of a sample in which actives are shown more often than they occur. No stated cut-off is given here; in the data, active means fluorescence intensity above about 16000; inconclusive means no clear call, values can overlap the other calls; inactive means below that.

The assay is described as follows: compound fluorescence in toxin protease inhibitor counterscreen, primary screen, artefact control for toxin protease inhibitor project, biochemical, multiplex microsphere, HTS (AID 624483). The note with it: compound autofluorescence counterscreen, microsphere flow cytometry; stronger effect = higher value. Background: The purpose of a counterscreen is to sort out artefacts and off-target activity.
Consider `COc1ccc(C(=O)N2CCCN(C)CC2)c(OC)c1`, for which the fluorescence intensity is 4060 (inactive).

Consider `CCN(CC)CC1(O)CCN(C(=O)c2ccc(Cl)c(Cl)c2)CC1`, for which the fluorescence intensity was 4500 (inactive).

As for `CCCCNc1nc2c(c(=O)[nH]c(=O)n2C)n1CCOc1ccccc1`, the fluorescence intensity is 20600 (active).

Consider `COCCNC(=O)c1ccc(S(=O)(=O)c2ccc(Cl)cc2)c(NC(C)=O)c1`, for which the fluorescence intensity was 3030 (inactive).

In the case of `CCOC(=O)C1=C(CC)OC(N)=C(C#N)C1c1ccc(F)cc1F` (centres undefined), the fluorescence intensity is 2060 (inactive).

As to `COc1cccc(-c2cnc3c(NC(C)=O)cc(-c4cccc(NC(C)=O)c4)cn23)c1`, the fluorescence intensity was 3610 (inactive).

Regarding `O=C(NCc1ccccc1)C1c2ccccc2OCC(=O)N1C1CC1` (centres undefined), the fluorescence intensity is 5460 (inactive).

Turning to `CCOc1cc(S(=O)(=O)NC2CC(C)(C)NC(C)(C)C2)ccc1F`, the fluorescence intensity is 4220 (inactive).

`CCCCC(=O)N(C)c1c(CC)nc2c(OCc3ccc(S(C)(=O)=O)cc3)cccn12`: the fluorescence intensity is 4320 (inactive).

For `CCOC(=O)N1C(=O)C[C@](Sc2ccc(C)cc2)(C(=O)OC)[C@H]1c1ccccc1`, the fluorescence intensity was 5390 (inactive).

With `Fc1ccccc1OCCCCn1cncn1`, the fluorescence intensity was 5750 (inactive).

Take `CCCS(=O)(=O)NC(=O)C1(C)CCN(C(=O)c2sccc2C)C1` (centres undefined): the fluorescence intensity was 3570 (inactive).

Consider `COc1ccccc1NC(=O)c1c(Br)cnn1C`, for which the fluorescence intensity is 2020 (inactive).

For `Cc1cccc(OCc2nnc(SCn3nnc4ccccc4c3=O)o2)c1`, the fluorescence intensity is 4060 (inactive).

Take `COc1ccccc1NC(=O)CSc1nc2sc(C)c(C)c2c(=O)n1Cc1ccco1`: the fluorescence intensity is 22300 (active).

On to `Cc1noc(C)c1-c1ccc(C(=O)NCc2ccncc2)c2occc12`, for which the fluorescence intensity was 3470 (inactive).

For the molecule `Cc1c(NC(=O)c2coc(=O)c(Br)c2)c(=O)n(-c2ccccc2)n1C`, the fluorescence intensity was 2950 (inactive).

Consider `COc1cccc(Cn2cc(/C=N/NC(=O)c3cc(O)cc(O)c3)c3ccccc32)c1`, for which the fluorescence intensity is 5960 (inactive).

On to `Cc1ccc(CC2(C)C(=O)Nc3ccc(OC(F)(F)F)cc32)cc1` (centres undefined), for which the fluorescence intensity is 3690 (inactive).

On to `O=C(c1cccs1)N1CCCC(c2nc(-c3ccc(F)cc3)no2)C1` (centres undefined), for which the fluorescence intensity was 11100 (inactive).

In the case of `COc1ccc(OCC(=O)NCCc2ccc(S(N)(=O)=O)cc2)cc1`, the fluorescence intensity is 19600 (active).

Turning to `Cc1oc(-c2cccc(Cl)c2)[n+]([O-])c1C`, the fluorescence intensity was 3960 (inactive).

`Cc1occc1C(=O)Nc1cccc(S(=O)(=O)N2CCOCC2)c1`: the fluorescence intensity was 3850 (inactive).

Regarding `CC1(C(=O)NS(=O)(=O)c2ccccc2)CCN1C(=O)c1ccccc1` (centres undefined), the fluorescence intensity was 3830 (inactive).

`CCC(C)N(C)C1CCN(C(=S)Nc2ccc(OC)cc2)CC1` (centres undefined): the fluorescence intensity is 4340 (inactive).

In the case of `CS(=O)(=O)N1CCCCC1c1cc(C(=O)NCc2ccccc2)no1` (centres undefined), the fluorescence intensity was 2870 (inactive).

`CCc1cc(=O)oc2cc(C)cc(OCC(=O)N3CCC[C@@H]3C(=O)O)c12`: the fluorescence intensity is 5750 (inactive).

Regarding `COC(=O)/C(NC(C)=O)=C(\C)c1ccc(Cl)cc1`, the fluorescence intensity is 17300 (active).

As to `CC(C)c1ccc(CC(=O)N2CCC2(C)C(=O)NS(=O)(=O)c2ccc(C(C)(C)C)cc2)cc1` (centres undefined), the fluorescence intensity was 2850 (inactive).

On to `CN(C)CCN(Cc1ccccc1)S(=O)(=O)c1csc(C(N)=O)c1`, for which the fluorescence intensity was 5470 (inactive).

With `C[C@H](NC(=O)[C@@H]1CCCN1C(=O)[C@@H]1CCCN1C(=O)c1ccccc1)c1ccccc1`, the fluorescence intensity was 6120 (inactive).

Turning to `CN(C)CCCOc1ccc(-c2ccc3nccn3c2)cn1`, the fluorescence intensity is 3380 (inactive).

As for `COc1cccc(-c2cnc(C(O)c3ccccc3OC)[nH]2)c1` (centres undefined), the fluorescence intensity is 4140 (inactive).

As to `CCCOc1ccc(F)cc1-c1cc(C(=O)Nc2ccc(F)cc2)[nH]n1`, the fluorescence intensity was 3520 (inactive).

Turning to `Cc1nn(-c2ccccc2)c(Cl)c1C(=O)Nc1ccccc1`, the fluorescence intensity is 20900 (active).

Take `C#Cc1ccc(NC(=O)C2(C)CCN2C(=O)Cc2ccc(-c3ccccc3)cc2)cc1` (centres undefined): the fluorescence intensity is 3720 (inactive).

`O=C1c2ccccc2C(O)N1Cc1ccccc1` (centres undefined): the fluorescence intensity is 11200 (inactive).

`O=C(O)c1ccc(NC(=O)c2cccs2)cc1`: the fluorescence intensity was 23200 (active).

`CCc1ccc(NC(=O)CSc2nc3ccccc3c(=O)n2CCN2CCOCC2)cc1`: the fluorescence intensity is 23500 (active).

On to `O=C1NC[C@H](Cc2ccc(O)cc2)N(C[C@H]2CCCN2C[C@H](Cc2ccccc2)N2C[C@H](Cc3ccccc3)N(CCc3ccccc3)C(=O)C2=O)C1=O`, for which the fluorescence intensity was 5960 (inactive).

In the case of `CCC1OC(C2CC2)CC2=C1C(=O)OC(C)(C)O2` (centres undefined), the fluorescence intensity is 5440 (inactive).

As to `Cc1[nH]c2ccccc2c1CCN(Cc1cccs1)C(=S)NC(C)(C)C`, the fluorescence intensity was 4220 (inactive).

With `C=CCSc1nc(Cc2ccc(Cl)cc2)nc2ccccc12`, the fluorescence intensity was 23600 (active).

For `O=C(NCc1ccco1)C1CCCN(S(=O)(=O)c2ccccc2)C1` (centres undefined), the fluorescence intensity was 21200 (active).

With `COc1ccc(-c2cc(NC=O)c3ncc(-c4cccc(C(=O)N(C)C)c4)n3c2)c(OC)c1`, the fluorescence intensity is 3580 (inactive).

As to `CCOCCCNS(=O)(=O)Cc1ccccc1`, the fluorescence intensity was 18800 (active).

On to `CC(=O)N(OCc1ccc(OC(C)C)c(Cl)c1)C(C)=O`, for which the fluorescence intensity is 4420 (inactive).

Regarding `O=C(N1CCCCC1)N1CCN(C(=O)N2CCCCC2)CC1`, the fluorescence intensity was 3210 (inactive).

For the molecule `CCOc1ccc(NC(=O)c2ccc(NC(=O)COC(=O)c3ccc(NC(=O)CC#N)cc3)cc2)cc1`, the fluorescence intensity is 4430 (inactive).

With `CN1CCN(c2ccc([N+](=O)[O-])c(Sc3nc4ccccc4[nH]3)c2)CC1`, the fluorescence intensity is 16500 (active).

In the case of `O=C1Nc2c(Br)cc(Br)cc2C1(O)N1CCOCC1` (centres undefined), the fluorescence intensity is 4310 (inactive).

As to `O=C1COc2ccc(NC(=O)N3CCN(c4ccc(F)cc4)CC3)cc2N1`, the fluorescence intensity is 22400 (active).

For the molecule `COCCNc1ncnc2c1ncn2[C@H]1CN(Cc2ccc(OC)cc2)C[C@@H](CO)O1`, the fluorescence intensity was 2990 (inactive).

For the molecule `CC(C)(C)OC(=O)N1CCN(C(=O)c2[nH]c(C(F)(F)F)nc2-c2ccccc2)CC1`, the fluorescence intensity is 5720 (inactive).

As for `S=c1[nH]nc2c3c4c(sc3ncn12)CCCC4`, the fluorescence intensity was 2950 (inactive).

As for `Cn1c(=O)c2c(nc(NCCNC(=O)c3ccco3)n2Cc2ccccc2F)n(C)c1=O`, the fluorescence intensity was 5330 (inactive).

With `COc1ccc(S(=O)(=O)n2cnc3ccccc32)c(C)c1`, the fluorescence intensity was 3080 (inactive).

Regarding `O=C(Nc1ccccc1)c1ccc2nsnc2c1`, the fluorescence intensity was 16300 (active).

In the case of `Cc1noc(C)c1S(=O)(=O)N(C)C[C@H]1OCCCC[C@@H](C)Oc2ccc(NC(=O)CCCN(C)C)cc2C(=O)N([C@H](C)CO)C[C@@H]1C`, the fluorescence intensity was 3820 (inactive).

With `Nc1[nH]c(C(=O)c2ccccc2)c(-c2ccc(Br)cc2)c1C(=O)NC1CC1`, the fluorescence intensity was 4400 (inactive).

Turning to `Cc1oc2c(c1C(=O)N1CCOCC1)C(=O)c1ccccc1C2=O`, the fluorescence intensity was 5580 (inactive).

Turning to `O=C(NCC(O)c1nc2ccccc2[nH]1)c1ccc(Br)cc1` (centres undefined), the fluorescence intensity is 5430 (inactive).

Consider `CC(=O)Nc1cncc(-c2ccccc2CO)n1`, for which the fluorescence intensity is 3670 (inactive).

For `O=S(=O)(NCCNS(=O)(=O)c1ccccc1)c1ccccc1`, the fluorescence intensity was 22900 (active).

Turning to `Cc1cccc(CCNS(=O)(=O)c2ccc(S(=O)(=O)NC3CCCC3)cc2)c1`, the fluorescence intensity is 23700 (active).

For `Cc1cc(C)c(NC(=S)N2CCCC2C(=O)O)c(C)c1` (centres undefined), the fluorescence intensity was 2490 (inactive).

For the molecule `Cc1nn(Cc2ccccc2)c(C)c1C(=O)NCCCN1CCCC1=O`, the fluorescence intensity is 3680 (inactive).

On to `O=C(Nc1sc2c(c1-c1nc3ccccc3[nH]1)CCCC2)C1CC1`, for which the fluorescence intensity is 3170 (inactive).

In the case of `CCc1ccc2ncc(C(=O)c3ccccc3)c(N3CCOCC3)c2c1`, the fluorescence intensity is 6180 (inactive).

For `COc1ccccc1C(=O)NC(=S)Nc1ccccc1N1CCCCC1`, the fluorescence intensity was 5870 (inactive).

For the molecule `CCCCn1nnnc1C(c1ccccc1)N1CCN(c2ccccc2OC)CC1` (centres undefined), the fluorescence intensity is 4370 (inactive).

`COc1ccc2c(c1OC)C(=O)OC2Nc1nc(-c2ccccc2)cs1` (centres undefined): the fluorescence intensity was 2960 (inactive).

With `Cc1cc(C)c2cc(CN(Cc3cccs3)Cc3nnnn3CC3CCCO3)c(=O)[nH]c2c1` (centres undefined), the fluorescence intensity is 11000 (inactive).

For the molecule `Clc1ccc(C=NC23CN4CN(CN(C4)C2)C3)cc1`, the fluorescence intensity was 3520 (inactive).

As to `O=C(NC(c1ccc(-c2ccccc2)cc1)c1cnccn1)C1CCN(CCOc2ccc(Cl)cc2Cl)CC1` (centres undefined), the fluorescence intensity was 4380 (inactive).

For `Cc1cc(C)nc(NC(=O)Nc2ccccc2C(F)(F)F)n1`, the fluorescence intensity was 21400 (active).

Regarding `CC(=O)c1ccc(N2C(=NC(=O)C(C)C)SC3CS(=O)(=O)CC32)cc1` (centres undefined), the fluorescence intensity was 4490 (inactive).

`CSc1ccc(CN2CCC2(C)C(=O)NCc2ccccc2Br)cc1` (centres undefined): the fluorescence intensity is 3880 (inactive).

Consider `OCCNCCCCOc1ccccc1F`, for which the fluorescence intensity was 23000 (active).

In the case of `CC(=O)N1C[C@@H](CO)[C@@H](N(C)C(=O)c2ccco2)C[C@H]1c1ccccc1`, the fluorescence intensity was 6130 (inactive).

Consider `Cc1ccc(NC(=O)C2(N3CCC3=O)CCCCC2)cc1`, for which the fluorescence intensity was 2510 (inactive).

Take `CC1(C(=O)NCc2ccc(F)c(F)c2)Cc2c(-c3ccc4c(c3)OCO4)ccnc2O1` (centres undefined): the fluorescence intensity was 2890 (inactive).

As to `COc1ccc(NC(=O)C2Cc3c(-c4cccc(NC(C)=O)c4)ccnc3O2)cc1OC` (centres undefined), the fluorescence intensity was 3970 (inactive).

For the molecule `COC(=O)c1ccc(CN2C(=O)C(Cc3ccccc3)ON=C2c2ncccc2C)o1` (centres undefined), the fluorescence intensity is 4970 (inactive).

As to `CC1(C(=O)NS(=O)(=O)c2cccc(F)c2)CCN1C(=O)Cc1cc(F)ccc1F` (centres undefined), the fluorescence intensity was 3880 (inactive).

Turning to `O=C(Cc1ccc(Cl)cc1)NCc1nc(-c2ccccc2)no1`, the fluorescence intensity is 3500 (inactive).

As for `CCCC/S(C)=N/S(=O)(=O)c1ccc(C)cc1` (centres undefined), the fluorescence intensity is 1940 (inactive).

`CCOc1ccc(NC(=O)c2cccc3c2C(=O)N(CC2CCCO2)C3)cc1` (centres undefined): the fluorescence intensity is 6080 (inactive).

With `COCCn1c(=S)[nH]c2cc(C(=O)NCCc3ccc(OC)c(OC)c3)ccc2c1=O`, the fluorescence intensity was 22200 (active).

Consider `Cc1ccc(C)c(N2C(=O)CS/C2=N\NC(=O)c2ccccc2Cl)c1`, for which the fluorescence intensity is 9520 (inactive).

Turning to `CCCCOC(=O)NCN1C(=O)C2C3C=CC(C3)C2C1=O` (centres undefined), the fluorescence intensity is 3370 (inactive).

For `CN(C1CCS(=O)(=O)C1)S(=O)(=O)c1ccc2ccccc2c1` (centres undefined), the fluorescence intensity was 5860 (inactive).

Consider `CCc1nc2ccc(C(=O)N(C)Cc3ccco3)cn2c1N(C)C(=O)Cc1ccccc1`, for which the fluorescence intensity was 3670 (inactive).

As to `COc1ccccc1Oc1ccc(S(=O)(=O)Nc2cccnc2)cc1`, the fluorescence intensity is 21600 (active).
